Sampled rows, rich in hits. Any-hit rate of the full collection: about 2.3%.
ADAM10 inh – inhibits human ADAM10. O14672. recombinant ADAM10, EDANS/DABCYL FRET peptide cleavage, 3 h. inhibition, % at 7 µM. actives 0.62% (n = 370,000). AID 720582;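 active = inhibition above a per-campaign cutoff equal to the mean of compounds falling between control-based bounds plus 3 SD, cut at about 20% in these data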
Target sequence (O14672 214-748 limits assumed): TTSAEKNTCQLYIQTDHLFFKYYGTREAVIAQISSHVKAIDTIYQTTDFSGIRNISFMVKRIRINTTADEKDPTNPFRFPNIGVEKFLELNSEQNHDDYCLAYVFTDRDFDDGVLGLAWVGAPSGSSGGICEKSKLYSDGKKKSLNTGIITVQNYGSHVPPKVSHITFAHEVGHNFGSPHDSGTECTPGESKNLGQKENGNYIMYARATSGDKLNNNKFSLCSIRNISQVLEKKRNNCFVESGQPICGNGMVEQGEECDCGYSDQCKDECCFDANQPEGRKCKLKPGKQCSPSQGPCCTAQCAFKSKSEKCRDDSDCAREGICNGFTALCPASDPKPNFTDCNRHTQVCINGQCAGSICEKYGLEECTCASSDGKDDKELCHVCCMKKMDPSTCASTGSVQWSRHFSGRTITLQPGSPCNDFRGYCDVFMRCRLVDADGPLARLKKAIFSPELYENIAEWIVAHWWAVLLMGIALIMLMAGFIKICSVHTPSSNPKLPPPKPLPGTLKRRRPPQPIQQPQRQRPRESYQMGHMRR
proKLK7 act – activators of human kallikrein-7 zymogen. P49862. purified proKLK7, EDANS-DABCYL substrate fluorescence; 100% is mature enzyme control, 0% vehicle. activation, % at 7 µM. actives 0.9% (n = 370,000). AID 652039;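 active = activation above the mean of all tested compounds plus 3 SD, computed per campaign excluding outliers beyond control limits, cut at about 13% in these data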
V-ATPase pH – regulators of yeast V-ATPase proton transport; actives 0.37% (n = 350,000); S. cerevisiae, pHLuorin cytosolic pH fluorescence; response, % at 10 µM; AID 504577; in the data active = response mostly above about 7.3%, no sharp cut-off; inactive = mostly below about 5.4%; also: actives read high
ADAM17 inh – inhibits human ADAM17; recombinant ADAM17, EDANS/DABCYL FRET peptide cleavage; inhibition, % at 6.95 µM; actives 0.83% (n = 370,000); AID 720648;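 active = inhibition above the mean of compounds lying between control limits plus 3 SD, set per campaign, cut at about 8.5% in these data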
proKLK7 act conf – proKLK7 activation, confirmation; actives 68% (n = 3,200); purified proKLK7, EDANS-DABCYL substrate fluorescence; scaled: vehicle 0, mature enzyme 100; shares compounds with proKLK7 act; activation, % at 7 µM;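 active = activation, as change over the incubation, above the mean of all tested compounds plus 3 SD, cut at about 13% in these data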
EDANS-DABCYL int – optically interferes with EDANS-DABCYL signal, flagging KLK7 hits; shares compounds with proKLK7 act; EDANS-DABCYL substrate fluorescence interference, no enzyme, 4 h; solvent 0%, active enzyme control 100%; activation, % at 7 µM; actives 80% (n = 3,200); AID 686952;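 active = activation above the all-compound mean plus 3 SD, ignoring values outside control-based bounds, cut at about 4.8% in these data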;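 also: value is the 4 h activation minus the activation read at time zero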
EDANS interf – EDANS fluorescence interference in dose response, no enzyme; shares compounds with proKLK7 act; EDANS-DABCYL peptide fluorescence interference; EC50, µM; actives 20% (n = 250);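 active = compounds that raise the fluorescence signal in this interference counterscreen, with EC50 at or below 10 µM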;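 also: intact quenched peptide substrate alone read at 355 nm excitation and 520 nm emission; signal is fluorescence gain from T0 to T4 after four hours at room temperature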
Of the large screens only hits and unclear results are named; the others gave an inactive call (follow-up assays come after a bar, where shown); ! = repeats disagree.

COc1ccc(-c2cc(C(=O)Oc3ccc([N+](=O)[O-])cc3)c3ccccc3n2)cc1	proKLK7 act 33 | proKLK7 act conf 64 | EDANS-DABCYL int 71
CC1CCC2(CC1)CCC2NCc1ccc(Cl)c(Cl)c1 (stereo unspecified)	none (no result: proKLK7 act, V-ATPase pH)
CC1CCN(CCCNS(=O)(=O)c2cc3c(cc2Br)CCN3C(=O)C2CC2)CC1	none (no result: V-ATPase pH)
Cc1cn2c(=O)c3ncn(C4OC(CO)C(O)C4O)c3n(C)c2n1 (stereo unspecified)	none (no result: V-ATPase pH)
COP(=O)(O)CCOCCC(CC(C)C)NC(=O)OCc1ccccc1 (stereo unspecified)	none (no result: V-ATPase pH)
CCCC[C@H]1C2CC(OC(=O)NCCCc3ccccc3)C(C2)[C@H]2CCCCN21 (stereo partly specified)	none (no result: V-ATPase pH)
C[C@H]1[C@H](N(C)C)CC[C@@]23CCCN2C(=O)CCC[C@@H]13	none (no result: proKLK7 act, V-ATPase pH)
CN1C(=O)C2C(c3ccc(N(C)C)cc3)=NN(Cc3ccccc3)C2C1=O (stereo unspecified)	proKLK7 act 23.6 | proKLK7 act conf 23.9 | EDANS-DABCYL int 31.5
C[C@@H]1CN([C@@H](C)CO)C(=O)CCCn2cc(nn2)CO[C@H]1CN(C)C(=O)Nc1ccc(F)cc1	none (no result: V-ATPase pH)
COc1cccc2sc3cc(NCc4ccc5c(c4)OCO5)ccc3c(=O)c12	proKLK7 act 42 | proKLK7 act conf 47 | EDANS-DABCYL int 46
O=C(NCCc1ccc(F)cc1)c1cc2ccccn2n1	none (no result: V-ATPase pH)
Cc1ccc(C2CC2C(=O)NNC(=S)Nc2cccc(C)c2)cc1 (stereo unspecified)	none
Cn1c(C(=O)NC2CCCCC2)cc2c(=O)n3ccccc3nc21	proKLK7 act 83.5 | proKLK7 act conf 81.4 | EDANS-DABCYL int 75.0
C[C@H](c1ccccc1)N1C[C@@H](COCc2ccccc2)Oc2cccc(Oc3ccc(F)cc3)c2S1(=O)=O	none (no result: V-ATPase pH)
COc1cccc(NC(=O)c2cc(-c3ccc(OC)cc3OC)nc3ccccc23)c1	proKLK7 act 67 | proKLK7 act conf inactive | EDANS-DABCYL int inactive
CCOC(=O)C1=NN(c2ccccc2)C2C(=O)N(c3ccccc3OC)C(=O)C12 (stereo unspecified)	proKLK7 act 18.9 | proKLK7 act conf inactive | EDANS-DABCYL int inactive
CN(C)CCNC(=O)c1coc(=O)c(Br)c1	none
C=CCc1c(C)[nH]c2c(OC)cccc2c1=S	proKLK7 act 29 | proKLK7 act conf 13 | EDANS-DABCYL int 18
c1cnc(N2CC[N+]3(CCCC3)CC2)nc1	none
COc1ccc([C@H]2OC(=O)C[C@H]2C(=O)N2CCCCC2)cc1OC	none (no result: V-ATPase pH)
CCOC(=O)N1CCN(S(=O)(=O)c2ccc(C(=O)Nc3sc4c(c3C#N)CC(C)(C)NC4(C)C)cc2)CC1	proKLK7 act 109.0 | proKLK7 act conf 52.9 | EDANS-DABCYL int 51.3
C/C(=N/NC(=O)CN1CCN(Cc2ccccc2Cl)CC1)c1cccc(O)c1	none (no result: V-ATPase pH)
C=CC[C@@H](CC(=O)NCCO)C(=O)N[C@H](COC(=O)[C@@H](CC=C)Cc1ccc(F)cc1)Cc1c[nH]c2ccccc12	none
O=C1NN(c2ccc(Br)cc2)C(=O)/C1=C\c1ccc(O)cc1O	proKLK7 act 157 | proKLK7 act conf 181 | EDANS-DABCYL int 196
COc1ccc(CN(C(=O)COc2ccc(C)c(C)c2)C2CCS(=O)(=O)C2)cc1OC (stereo unspecified)	none
CC(=O)C1(C(=O)N2CCOCC2)CC(c2ccccc2C(F)(F)F)=NO1 (stereo unspecified)	none (no result: V-ATPase pH)
Fc1ccc(-c2nnc(CSc3nnc(-c4cccs4)o3)o2)cc1	none
O=C(OCc1cn(Cc2ccc(F)c(F)c2)nn1)N1CCOCC1	none (no result: V-ATPase pH)
Cn1c(=O)c2cc(NC(=O)NCc3ccc(F)cc3)ccc2n1C	proKLK7 act 39 (no result: V-ATPase pH) | proKLK7 act conf 31 | EDANS-DABCYL int 36
O=C(Nc1cccc2c1C(=O)NC2=O)c1ccc(S(=O)(=O)N2CCCC2)cc1	proKLK7 act 21.6 | proKLK7 act conf 257.9 | EDANS-DABCYL int 264.0
C=CCNc1nc(NCc2ccccc2)c(C#N)c2c1CN(C)CC2	proKLK7 act 14.5 | proKLK7 act conf 19.6 | EDANS-DABCYL int 15.2 | EDANS interf inactive
C[C@H]1Cn2nncc2Cn2c3ccccc3c(=O)n21	none (no result: V-ATPase pH)
Cc1ccc(NC(=O)C2CCN(c3nnc(-n4cccc4)s3)CC2)c(C)c1	none (no result: V-ATPase pH)
CCCCCCc1ccc(NC(=O)[C@@H]2CC=C[C@@H]3CCN(Cc4ccccc4)C(=O)[C@@H]32)cc1	none (no result: proKLK7 act, V-ATPase pH)
NS(=O)(=O)c1cccc(NS(=O)(=O)c2ccc(/C=C/C(=O)OCC(=O)c3ccc(Br)cc3)cc2)c1	none
CC(=O)OC[C@H]1O[C@@H](Oc2cc3ccc(=O)oc3cc2OC(C)=O)[C@H](OC(C)=O)[C@@H](OC(C)=O)[C@@H]1OC(C)=O	proKLK7 act 79.6 | proKLK7 act conf 78.7 | EDANS-DABCYL int 77.5
Cn1c(COc2ccccc2)nnc1SCC(=O)Nc1ccccc1-c1ccccc1	none (no result: V-ATPase pH)
CC1CC(Nc2ccccc2)=CC(=O)O1 (stereo unspecified)	none
CCCCOC(=O)C1=C(C)N(C)C(=O)NC1c1cc2c(cc1Br)OCO2 (stereo unspecified)	none
O=C(Cc1ccccc1)Nc1ccc2oc(-c3cccnc3)nc2c1	proKLK7 act 22 | proKLK7 act conf inactive | EDANS-DABCYL int inactive
O=C1CCCC2=C1C(c1ccc(O)cc1)c1c(ccc3ccccc13)N2 (stereo unspecified)	proKLK7 act 20 | proKLK7 act conf inactive | EDANS-DABCYL int inactive
CCOc1ccccc1Oc1coc2cc(OC(=O)c3ccco3)ccc2c1=O	proKLK7 act 96 | proKLK7 act conf 264 | EDANS-DABCYL int 235
COc1ccc(C2=NOC(C(=O)Nc3ccc(C(C)=O)cc3)C2)cc1OC (stereo unspecified)	none
O=C(NC1CCCCN(Cc2cccc(Cl)c2)C1=O)c1cccc2nsnc12 (stereo unspecified)	none (no result: V-ATPase pH)
C[C@@H]1CN([C@@H](C)CN(C)C)C(=O)c2cc(NC(=O)Nc3ccccc3)ccc2O[C@@H](C)CCCCO[C@H]1CN(C)S(=O)(=O)c1ccc(F)cc1	none (no result: proKLK7 act, V-ATPase pH)
Cc1ccc(-c2csc3nc4ccc(C(=O)NCCO)cc4c(=O)n23)cc1	proKLK7 act 15.8 | proKLK7 act conf inactive | EDANS-DABCYL int inactive
Cc1nc2c(c3c1[nH]c1ccccc13)C(O)CC(C)(C)C2 (stereo unspecified)	proKLK7 act 34 | proKLK7 act conf 41 | EDANS-DABCYL int 40
COc1ccc(-c2cc(C(=O)OC3CCOC3=O)c3ccccc3n2)cc1 (stereo unspecified)	proKLK7 act 97 | proKLK7 act conf inactive | EDANS-DABCYL int 12
O=C(c1ccccc1)n1ccc2ccc(-c3ccc4ccn(Cc5ccccc5)c4c3)cc21	none (no result: V-ATPase pH)
c1csc(C2C3=C(Nc4ncnn42)c2ccccc2OC3)c1 (stereo unspecified)	proKLK7 act 17.4 | proKLK7 act conf 34.2 | EDANS-DABCYL int 31.2
Cc1cc(OC(C)C(=O)NCC2CCC(C(=O)O)CC2)c2c(C)cc(=O)oc2c1 (stereo unspecified)	proKLK7 act 12.8 | proKLK7 act conf inactive | EDANS-DABCYL int 12.2
O=C(NCCc1ccccc1)c1coc(=O)c(Br)c1	proKLK7 act 13.5 | proKLK7 act conf 32.1 | EDANS-DABCYL int 25.9 | EDANS interf inactive
Cc1ccc(-n2nc(C)c3c2NC2=C(C(=O)CC(C)(C)C2)C3c2ccccc2OCC(=O)O)cc1 (stereo unspecified)	proKLK7 act 44 | proKLK7 act conf 33 | EDANS-DABCYL int 35
CCOC(=O)C(=NC(C)CC)NNc1ccc(Br)cc1 (stereo unspecified)	proKLK7 act 16.3 | proKLK7 act conf 24.0 | EDANS-DABCYL int 25.5
O=C(O)CNC(=O)CC1S/C(=N/N=C/c2ccccc2O)NC1=O (stereo unspecified)	proKLK7 act 21.3 | proKLK7 act conf 33.6 | EDANS-DABCYL int 40.7

Compound activity from PubChem.
